Laboratory results from PubChem BioAssay AID1159580 (chemical genetic matrix, 2015).
Among all 5,500 compounds or so, about 2,000 (36%) were called active. Not shown: some 18% with an inconclusive outcome. Cut-off read from the data, not from the text of the source: active = normalized growth mostly below about 0.91 (no sharp cut-off); inconclusive = no clear call, values can overlap the other calls; inactive = mostly above about 0.92. This is one part of the list.

Experiment: chemical genetic growth profiling, strain panel (AID 1159580);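 note: tested at 20 µM; growth read once vehicle control cultures reached saturation at 30 °C; 1 = growth at the plate median or of vehicle wells; lower values mean less growth of the strain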
Details: growth OD
[1] = S. cerevisiae deletion strains, locus YAL013W, strain DEP1, stronger effect = lower value
[2] = S. cerevisiae deletion strains, locus YDR150W, strain NUM1, stronger effect = lower value
[3] = S. cerevisiae deletion strains, locus YJL095W, strain BCK1, stronger effect = lower value
[4] = S. cerevisiae deletion strains, locus YMR307W, strain GAS1, stronger effect = lower value
[5] = S. cerevisiae deletion strains, locus YPL241C, strain CIN2, stronger effect = lower value
[6] = S. cerevisiae deletion strains, locus YAL040C, strain CLN3, stronger effect = lower value
[7] = S. cerevisiae deletion strains, locus YDR363W, strain ESC2, stronger effect = lower value
[8] = S. cerevisiae deletion strains, locus YER002W, strain NOP16, stronger effect = lower value
[9] = S. cerevisiae deletion strains, locus YNL175C, strain NOP13, stronger effect = lower value
[10] = S. cerevisiae deletion strains, locus YNL197C, strain WHI3, stronger effect = lower value
[11] = S. cerevisiae deletion strains, locus YNL224C, strain SQS1, stronger effect = lower value
[12] = S. cerevisiae deletion strains, locus YOR083W, strain WHI5 (second series), stronger effect = lower value

Measured: normalized growth

CC1(C)C(=O)[C@@H]2O[C@@H]2[C@@]2(C)C1CC(=O)[C@]1(C)C2CC[C@@]2(C)[C@H](c3ccoc3)OC(=O)[C@H]3O[C@]321 (some centres undefined)
inactive: [1] 0.99 | S. cerevisiae deletion strains, locus YBR021W, strain FUR4, stronger effect = lower value 1.04 | S. cerevisiae deletion strains, locus YBR229C, strain ROT2, stronger effect = lower value 0.984 | S. cerevisiae deletion strains, locus YCL029C, strain bik1, stronger effect = lower value 0.976 | S. cerevisiae deletion strains, locus YDL035C, strain GPR1, stronger effect = lower value 0.992 | S. cerevisiae deletion strains, locus YDL074C, strain BRE1, stronger effect = lower value 0.955 | S. cerevisiae deletion strains, locus YDL101C, strain DUN1, stronger effect = lower value 0.978 | S. cerevisiae deletion strains, locus YDL134C, strain PPH21, stronger effect = lower value 0.967 | S. cerevisiae deletion strains, locus YDL185W, strain tfp1, stronger effect = lower value 0.951 | S. cerevisiae deletion strains, locus YDL192W, strain arf1, stronger effect = lower value 0.979 | S. cerevisiae deletion strains, locus YDR101C, strain arx1, stronger effect = lower value 0.985 | [2] 0.991 | S. cerevisiae deletion strains, locus YDR162C, strain NBP2, stronger effect = lower value 0.943 | S. cerevisiae deletion strains, locus YDR318W, strain mcm21, stronger effect = lower value 0.984 | S. cerevisiae deletion strains, locus YDR388W, stronger effect = lower value 0.985 | S. cerevisiae deletion strains, locus YDR502C, strain sam2, stronger effect = lower value 0.969 | S. cerevisiae deletion strains, locus YEL061C, strain CIN8, stronger effect = lower value 0.994 | S. cerevisiae deletion strains, locus YER110C, stronger effect = lower value 0.98 | S. cerevisiae deletion strains, locus YER155C, strain BEM2, stronger effect = lower value 0.994 | S. cerevisiae deletion strains, locus YER167W, strain BCK2, stronger effect = lower value 0.991 | S. cerevisiae deletion strains, locus YGL078C, strain dbp3, stronger effect = lower value 0.966 | S. cerevisiae deletion strains, locus YGL086W, strain mad1, stronger effect = lower value 0.995 | S. cerevisiae deletion strains, locus YGL248W, strain PDE1, stronger effect = lower value 0.949 | S. cerevisiae deletion strains, locus YGR135W, strain pre9, stronger effect = lower value 0.968 | S. cerevisiae deletion strains, locus YGR252W, strain gcn5, stronger effect = lower value 0.962 | S. cerevisiae deletion strains, locus YHR079C, strain IRE1 (second series), stronger effect = lower value 0.987 | S. cerevisiae deletion strains, locus YHR094C, strain hxt1, stronger effect = lower value 0.981 | S. cerevisiae deletion strains, locus YHR129C, strain ARP1, stronger effect = lower value 0.988 | S. cerevisiae deletion strains, locus YHR200W, strain rpn10, stronger effect = lower value 0.988 | S. cerevisiae deletion strains, locus YIL066C, strain RNR3, stronger effect = lower value 0.987 | S. cerevisiae deletion strains, locus YIL073C, strain SPO22, stronger effect = lower value 0.96 | S. cerevisiae deletion strains, locus YIL125W, strain kgd1, stronger effect = lower value 0.943 | S. cerevisiae deletion strains, locus YIR030C, strain dcg1, stronger effect = lower value 0.975 | [3] 0.946 | S. cerevisiae deletion strains, locus YJL134W, strain LCB3, stronger effect = lower value 0.988 | S. cerevisiae deletion strains, locus YJL168C, strain set2, stronger effect = lower value 0.989 | S. cerevisiae deletion strains, locus YJL187C, strain SWE1 (second series), stronger effect = lower value 0.977 | S. cerevisiae deletion strains, locus YJR043C, strain POL32, stronger effect = lower value 0.991 | S. cerevisiae deletion strains, locus YKL009W, strain mrt4, stronger effect = lower value 0.971 | S. cerevisiae deletion strains, locus YKL068W, stronger effect = lower value 0.973 | S. cerevisiae deletion strains, locus YKL085W, strain MDH1 (second series), stronger effect = lower value 0.981 | S. cerevisiae deletion strains, locus YKL085W, strain MDH1, stronger effect = lower value 0.981 | S. cerevisiae deletion strains, locus YKR001C, strain vps1, stronger effect = lower value 0.957 | S. cerevisiae deletion strains, locus YLR039C, strain RIC1, stronger effect = lower value 0.951 | S. cerevisiae deletion strains, locus YLR058C, strain SHM2, stronger effect = lower value 0.988 | S. cerevisiae deletion strains, locus YLR102C, strain apc9, stronger effect = lower value 0.975 | S. cerevisiae deletion strains, locus YLR262C, strain YPT6, stronger effect = lower value 0.912 | S. cerevisiae deletion strains, locus YLR268W, strain sec22, stronger effect = lower value 0.997 | S. cerevisiae deletion strains, locus YLR330W, strain CHS5, stronger effect = lower value 0.99 | S. cerevisiae deletion strains, locus YLR342W, strain FKS1 (second series), stronger effect = lower value 1.03 | S. cerevisiae deletion strains, locus YLR371W, strain rom2, stronger effect = lower value 0.962 | S. cerevisiae deletion strains, locus YLR418C, strain cdc73, stronger effect = lower value 0.904 | S. cerevisiae deletion strains, locus YML016C, strain PPZ1, stronger effect = lower value 0.984 | S. cerevisiae deletion strains, locus YML032C, strain rad52, stronger effect = lower value 0.992 | S. cerevisiae deletion strains, locus YML124C, strain tub3, stronger effect = lower value 0.97 | S. cerevisiae deletion strains, locus YMR078C, strain ctf18, stronger effect = lower value 0.955 | S. cerevisiae deletion strains, locus YMR223W, strain ubp8, stronger effect = lower value 0.973 | [4] 1.05 | S. cerevisiae deletion strains, locus YNL067W, strain RPL9B, stronger effect = lower value 0.957 | S. cerevisiae deletion strains, locus YNL233W, strain BNI4, stronger effect = lower value 0.964 | S. cerevisiae deletion strains, locus YNL250W, strain rad50, stronger effect = lower value 0.96 | S. cerevisiae deletion strains, locus YNL271C, strain bni1, stronger effect = lower value 0.973 | S. cerevisiae deletion strains, locus YNL298W, strain CLA4, stronger effect = lower value 0.967 | S. cerevisiae deletion strains, locus YNL307C, strain MCK1, stronger effect = lower value 0.982 | S. cerevisiae deletion strains, locus YNR052C, strain pop2, stronger effect = lower value 0.977 | S. cerevisiae deletion strains, locus YOL006C, strain TOP1, stronger effect = lower value 0.895 | S. cerevisiae deletion strains, locus YOL012C, strain htz1 0.769 | S. cerevisiae deletion strains, locus YOL147C, strain pex11, stronger effect = lower value 0.988 | S. cerevisiae deletion strains, locus YOR061W, strain CKA2, stronger effect = lower value 0.977 | S. cerevisiae deletion strains, locus YOR069W, strain VPS5, stronger effect = lower value 0.985 | S. cerevisiae deletion strains, locus YOR136W, strain idh2, stronger effect = lower value 0.995 | S. cerevisiae deletion strains, locus YOR144C, strain elg1, stronger effect = lower value 0.983 | S. cerevisiae deletion strains, locus YOR184W, strain ser1, stronger effect = lower value 0.982 | S. cerevisiae deletion strains, locus YOR316C, strain cot1, stronger effect = lower value 0.973 | [5] 0.977 | S. cerevisiae deletion strains, locus YPR119W, strain clb2, stronger effect = lower value 0.986 | S. cerevisiae deletion strains, locus YPR141C, strain kar3, stronger effect = lower value 0.964 | S. cerevisiae deletion strains, locus YPR163C, strain tif3, stronger effect = lower value 0.995 | S. cerevisiae deletion strains, locus YPR167C, strain met16, stronger effect = lower value 0.985 | S. cerevisiae deletion strains, strain wtn01, stronger effect = lower value 0.978 | S. cerevisiae strains, strain wild type, stronger effect = lower value 1.01

Cc1nc(N=Nc2ccc(S(=O)(=O)O)cc2S(=O)(=O)O)c(COP(=O)(O)O)c(C=O)c1O
inactive: [6] 1 | S. cerevisiae deletion strains, locus YCL061C, strain MRC1 (second series), stronger effect = lower value 1 | [2] 1.01 | [7] 1.01 | [8] 0.993 | S. cerevisiae deletion strains, locus YGR229C, strain SMI1, stronger effect = lower value 1.02 | [4] 0.998 | S. cerevisiae deletion strains, locus YNL128W, strain TEP1, stronger effect = lower value 1.02 | [9] 1 | [10] 1.01 | [11] 1.01 | [12] 1.01 | S. cerevisiae deletion strains, locus YPL055C, strain LGE1, stronger effect = lower value 1 | [5] 0.997

CC(C)C1C2CCC(C2)C1N (centres undefined)
inactive: [1] 1.01 | [6] 0.976 | [2] 0.985 | [7] 1.02 | [8] 1 | S. cerevisiae deletion strains, locus YGR078C, strain PAC10, stronger effect = lower value 1.02 | S. cerevisiae deletion strains, locus YNL153C, strain GIM3, stronger effect = lower value 1.03 | [9] 1.02 | [10] 1 | [11] 1.03 | [12] 1.01

O1[As]2O[As]3O[As]1O[As](O2)O3
inactive: S. cerevisiae deletion strains, locus YHR030C, strain SLT2, stronger effect = lower value 0.959 | S. cerevisiae deletion strains, locus YHR079C, strain IRE1, stronger effect = lower value 0.974 | [3] 0.983 | S. cerevisiae deletion strains, locus YJR066W, strain TOR1, stronger effect = lower value 0.961 | S. cerevisiae deletion strains, locus YLR113W, strain HOG1, stronger effect = lower value 1.05 | S. cerevisiae deletion strains, locus YNL183C, strain NPR1, stronger effect = lower value 0.927 | S. cerevisiae deletion strains, locus YOR231W, strain MKK1, stronger effect = lower value 0.973 | S. cerevisiae deletion strains, locus YPL256C, strain CLN2, stronger effect = lower value 0.98
